Results reported in PubChem BioAssay AID2284200 (EPA ToxCast).
Calls of active or inactive are those of the source. Rule for the calls: active = hit-call score of the fitted dose curve at least 0.9, where 1 is the maximum; inactive = score below 0.9.

Experiment: ERF_TW_NR_rI2: Eurofins (ERF) Radioligand Binding LeadHunter Assay for rat Imidazoline I2 Central Antagonism
Experimental: ERF_TW_NR_rI2 is a biochemical, single-readout assay that uses extracted gene-proteins in a cell-free assay. Measurements were taken 0.5 hour after chemical dosing in a 96-well plate. See Imidazoline I2, Central Rat Binding (Antagonist Radioligand) Assay, Panlabs.ERF_TW_NR_rI2 is an assay component calculated from the ERF_TW_NR_rI2 assay. It is designed to measure radioligand binding using a type of binding reporter as detected by scintillation counting with radiometry technology.Data from the assay component ERF_TW_NR_rI2 was analyzed at the assay endpoint, ERF_TW_NR_rI2, in the positive analysis fitting direction relative to DMSO as the negative control and baseline of activity. Using a type of binding reporter, loss-of-signal activity can be used to understand changes in radioligand binding as they relate to gene NISCH (homolog). To generalize the intended target to other relatable targets, this assay endpoint is annotated to the oxidoreductase intended target family, where the subfamily is imidazoline receptor.
Brains (except cerebella) of male Wistar derived rats weighing 175 +/- 25 g are used to prepare imidazoline I2 receptors in modified Tris-HCl buffer pH 7.4. A 15 mg aliquot is incubated with 2 nM [3H] Idazoxan for 30 minutes at 25C. […] Membranes are filtered and washed, the filters are then counted to determine [3H] […]

| SMILES | outcome |
| --- | --- |
| COc1cc(CCC(=O)CC(=O)CCc2ccc(O)c(OC)c2)ccc1O | inactive |
